# Only some compounds are listed: those with a hit (about 19% of all), similar ones and a draw of the others.
# TDP1 cell noCPT = qHTS for Inhibitors of human tyrosyl-DNA phosphodiesterase 1 (TDP1): qHTS in cells in absence of CPT | DT40 Tdp1-/- hTDP1 cells, no CPT, ATP luminescence, 48 h | 420,000 compounds, 15% hits | Potency, µM (top dose mostly 46.2 µM), usual class: inhibitors; further: nearly all actives have a fitted effect of over 55% in size
#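 Readout: luminescence from CellTiter-Glo after 30 min in the dark at RT. Cells: DT40 Tdp1-/- with stable hTDP1, 400/well. Exposure: compounds alone, ≥48 hr, 37 °C.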
# HT1080NT lethal = kills 2HG-producing HT-1080-NT fibrosarcoma cells. HT-1080-NT fibrosarcoma viability, CellTiter-Glo ATP luminescence, 48 h. AID 686970. 360,000 compounds, 1.6% hits. Potency, µM (series often up to 46.1 µM), most hits filed as cytotoxic;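 further: NT is the 2HG producing partner of a matched IDH1 knockdown line; nearly all actives have a fitted effect of over 55% in size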
#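 750 cells/well, RPMI + 5% FBS; 2 h settle, compound pin-transfer, 48 h at 37 degrees C. CellTiter-Glo 10 min RT, luminescence. Normalized to DMSO and media-only wells.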
# DT40 TDP1 CPT = DT40-hTDP1 cell growth loss with CPT. chicken DT40 Tdp1-/-;hTDP1 cells + 20 nM CPT, ATP luminescence, 48 h. Potency, µM (top dose mostly 46.2 µM), most hits filed as inhibitors. 420,000 compounds, 12% hits. AID 686979; further: nearly all actives have a fitted effect of over 55% in size
#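 Chicken DT40 Tdp1-/- cells complemented with human TDP1, 400 cells/well, exposed to compounds plus 20 nM camptothecin for at least 48 h at 37 C; viability read as ATP content by CellTiter-Glo luminescence.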
# HT1080 IDH1KD tx = HT-1080 IDH1 knockdown cell toxicity (counter line) | HT-1080 IDH1 knockdown viability, ATP luminescence, 48 h | Potency, µM (top dose mostly 46.1 µM), actives largely listed as cytotoxic | 360,000 compounds, 2% hits
#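 Cytotoxicity counter-line: IDH1KD HT-1080, 48 h, CellTiter-Glo. Curves classed by r2, magnitude and activity.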
# KB-3-1 cytotox = kills parental KB-3-1 adenocarcinoma cells. 400,000 compounds, 1.4% hits. Potency, µM (top dose mostly 46.1 µM), hits mostly cytotoxic. KB-3-1 viability, CellTiter-Glo ATP luminescence, 72 h. AID 1347075; further: nearly all actives have a fitted effect of over 60% in size
#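 Cells are dispensed, compounds pinned in, plates held at 37 °C for 72 h, then CellTiter-Glo is added and luminescence read after 10 minutes. Cell line: parental KB-3-1 in phenol-red-free DMEM, 10% FBS.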
# KB-V1 cytotox = KB-V1 MDR subline cytotoxicity; KB-V1 MDR cells viability, CellTiter-Glo, 72 h; Potency, µM (highest dose often 46.1 µM), hits mostly cytotoxic; 400,000 compounds, 3.4% hits; AID 1347076; further: nearly all actives have a fitted effect of over 60% in size
#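 KB-V1, DMEM (no phenol red) + 10% FBS; cpd pin-transferred, titration series; 72 h, 37 degrees C; CellTiter-Glo, luminescence. Data normalized, curve-fit.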
# Hits are given with their value; – = inactive; ? = inconclusive; · = no result shown; [ ] = remark or other dose. The call rests on the fitted dose curve; in most records, active means well fitted curve in the direction sought with a large enough effect; inconclusive means small, poorly fitted or top-dose-only effect, or another doubt; inactive means no such curve, though single readings can be large; an effect the other way counts as inactive or inconclusive.
SMILES,TDP1 cell noCPT,HT1080NT lethal,DT40 TDP1 CPT,HT1080 IDH1KD tx,KB-3-1 cytotox,KB-V1 cytotox
Cc1cccc(/C=N/NC(=O)Cn2nnnc2N)n1,–,–,–,–,–,?
Cc1cccc(C)c1-n1nnnc1C1(C)CCC(=O)N1Cc1ccco1 (configuration not stated),–,–,–,–,–,–
Cc1cc(C)n(Cc2ccc(Cl)cc2Cl)c(=O)c1S(=O)(=O)c1ccccc1,23µM,–,?,–,?,–
CN(C(=O)c1ccc(NC(=O)Cc2ccc([N+](=O)[O-])cc2)cc1)C1CCCC1,?,–,13µM,–,–,–
Cc1ccc(-c2nnn(CC(=O)N(c3ccc(F)cc3)C(C(=O)NC3CCCC3)c3ccco3)n2)o1 (configuration not stated),?,–[9.24 µM],14.6µM,–,–,?
N/C(=N\OC(=O)CCC1CCCC1)c1cccnc1,–,–,–,–,–,–
Cc1cc(C)cc(N(CC(=O)Nc2ccc(Br)cc2)S(=O)(=O)c2c(C)[nH]c(=O)[nH]c2=O)c1,–,–,–,–,–,–
COCCn1c(SCC(=O)Nc2cc(C)cc(C)c2)nc2ccccc2c1=O,?,–,?,–,–,–
COc1ccccc1-c1ccc(C(=O)N(C)CC2COCCO2)c(N2CCN(c3ccccc3F)CC2)n1 (configuration not stated),–,·,–,·,·,·
O=C(COc1ccc(F)cc1)Nc1ccccc1C(=O)OCc1cc(=O)n2ccsc2n1,–,·,–,·,–,–
COc1ccccc1N1CCN(C(=O)c2sc3nc(-c4ccc(F)cc4)cn3c2C)CC1,16µM,–,23µM,–,?,–
O=C(O)C1=CC[C@@H](c2ccc(Cl)cc2)N(S(=O)(=O)c2ccc(Cl)cc2)[C@H]1c1cccc(Cl)c1,–,–,–,–,–,–
CCOc1ccc(S(=O)(=O)NCC(c2ccc(N(C)C)cc2)N2CCCC2)cc1 (configuration not stated),26µM,·,?,·,–,–
Cc1cccc(-n2ncc3c2CCCC3NC(=O)CCc2ccncc2)c1C (configuration not stated),6.5µM,–,12µM,–,?,–
CC(=O)Nc1cc(-c2ccc(C(=O)N3CCOCC3)cc2)cn2c(-c3ccc(C(C)=O)cc3)cnc12,11.6µM,–,25.9µM,–,–,–
O=C(c1cc(C(=O)NCCc2ccccc2)c(=O)n(CCc2ccccc2)c1)c1cc(Cl)ccc1O,15µM,–,?,?,?,2.3µM
COc1cc2c(cc1OC)C(c1ccccc1)=NCC2,?,–,–[9.04 µM],–,–,–
O=C(Nc1ccc(Br)cc1)c1cc(S(=O)(=O)NC2CCCC2)ccc1F,20.6µM,·,23.1µM,·,20.6µM,?
Cc1occc1C(=O)N/N=C/c1c(O)ccc2ccccc12,1µM,?,0.65µM,6.5µM,6.5µM,?
Cc1ccc(NC(=O)N2CC3CCCN3c3ccccc32)c(C)c1 (configuration not stated),18µM,·,23µM,·,–,–
COc1ccc(C2=NN(C(=O)COC(=O)c3ccc(NC(=O)CC#N)cc3)C(c3ccco3)C2)cc1 (configuration not stated),?,–,?,–,–,?
CC(C)(C)OC(=O)N1CCN(C(=O)c2ncn3c2c(=O)[nH]c2ccccc23)CC1,–,–,–,–,–,–
COc1cc(CN2CCN(Cc3c[nH]c4ccccc34)CC2CCO)cc(OC)c1 (configuration not stated),?,–,13µM,–,–,–
COc1ccc(C2N(Cc3ccccc3)CCN2Cc2ccccc2)cc1[N+](=O)[O-],–,–,–,–,–,–
COc1ccc(OC)c(NC(=O)CCNS(=O)(=O)c2ccc3c(c2)CC(C)N3C(C)=O)c1 (configuration not stated),–,–,–,–,–,–
SMILES,TDP1 cell noCPT,HT1080NT lethal,DT40 TDP1 CPT,HT1080 IDH1KD tx,KB-3-1 cytotox,KB-V1 cytotox
O=C(c1cc2ccccc2o1)N1CCCCCC1,–,–,–,–,–,–
Cc1cc(/C=N/n2cnnc2)c(O)c([N+](=O)[O-])c1,–,–,–,–,–,–
Cc1ccc(S(=O)(=O)N2CCN=C2SCc2ccccc2)cc1,–,–,–,–,–,–
Cn1ccc(NC(=O)Nc2cccc([N+](=O)[O-])c2)n1,–,–,–,–,–,–
COc1ccc(C(O)c2ncc(-c3ccccc3C)[nH]2)cc1F (configuration not stated),?,–,?,–,–,–
Cn1c(=O)[nH]c(=O)c2c1nc(NCCN)n2CCOc1ccccc1,13µM,–,?,–,–,–
CCN1CCN(c2ncc(C(=O)Nc3c(F)cc(F)cc3Br)c3ccccc23)CC1,16µM,?,14µM,?,–,–
Cc1nc(Sc2nnnn2C)c2c3c(sc2n1)CCC3,1.6µM,3.3µM,2.1µM,5.2µM,3.3µM,6.5µM
O=[N+]([O-])c1cc([N+](=O)[O-])c2oc(-c3ccccc3)c(Br)c2c1O,8.2µM,?,?,?,?,?
CC(Sc1nnc(CN2CCCC2)n1Cc1ccccc1)C(=O)Nc1ccc(F)cc1 (configuration not stated),–,–,–,–,–,–
CCOc1cc(/C=N\NC(=O)c2ccc(NC(=O)C(C)(C)C)cc2)ccc1OC(=O)c1cccc(C)c1,8.2µM,–,12µM,?,–,?
Cc1nc(NC(=O)c2cc3c(C)nn(-c4ccccc4)c3s2)sc1C(=O)Nc1ccccc1,20.6µM,–,?,–,–,–
Cc1cccc(C(=O)NN/C=C/C(=O)c2ccccc2)c1,26µM,–,?,–,–,–
CCCC(CC)Sc1nc2c([nH]1)c(=S)n(C)c(=O)n2C (configuration not stated),3.66µM,–,3.66µM,–,?,3.66µM
CCOC(=O)c1cccc(NC(=O)c2cnc3ccccc3n2)c1,26µM,–,?,–[9.24 µM],–,?
O=C(N/N=C/c1cc(O)ccc1Br)c1cccnc1,2.91µM,?,5.8µM,?,20.6µM,–
Cc1cccn2c(=O)c3cc(C#N)c(=NC(=O)c4ccncc4)n(CCCOC(C)C)c3nc12,16µM,–,18µM,–,–,–
CC(C)CN(CCNC(=O)c1cc(-c2ccc(Cl)s2)nc2ccccc12)CC(C)C,–,·,–,·,–,–
Cc1ccc(-c2noc(N=O)c2NO)cc1,23.1µM,?,20.6µM,?,–,–
COc1ccc(/C=C/c2ccc3ccccc3n2)cc1OC,13µM,·,?,·,?,–
